The source of these data is PubChem BioAssay.

Test [1] can be described thus: inhibitors of TNFa-induced NFkB p65 translocation, primary screen, imaging, HUVEC, MLSMR starter and 10KST1 sets (AID 438;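 active = inhibition above 20% together with a positive visual image hit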;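 note: compound added about 3h40 before a 20 min TNFalpha stimulation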;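 for inhibition: signal is the nuclear over cytoplasmic p65 intensity ratio per well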). Particulars: HUVEC TNFa-induced p65 nuclear translocation; cell count: measured here: nuclei count (cytotoxicity indicator), at 2.08 µM unless noted; inhibition: at 2 µM, stronger effect = higher value unless noted.
Test [2] in a line: inhibitors of mutant huntingtin aggregation, primary screen, imaging, exon1htt(103Q)mCFP cells, high-content imaging (AID 483;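 active = visual image review flags a hit and inhibition of aggregation exceeds 20%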;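 note: compound exposure lasted 3 days before fixation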;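 for nuclei count: percent of the per-plate median nuclei count of sample wells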). To be noted: exon1htt(103Q)mCFP cell line, aggregate imaging, at 2 µM; inhibition of aggregation: stronger effect = higher value; nuclei count: measured here: cell count, toxicity.
A short description of test [3]: inhibitors of E-selectin induction by TNFa, primary screen, imaging, HUVEC, immunofluorescence, MLSMR starter and 10KST1 sets (AID 487;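 active = visually confirmed hit in the image check and inhibition above 20%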;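 for inhibition: signal is fraction of cell area covered by stained E-selectin grains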;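 for nuclei count: 100% = median nuclei count of all wells on the same plate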). To be noted: HUVEC TNFalpha-induced E-selectin immunofluorescence imaging, at 2 µM; inhibition: stronger effect = higher value; nuclei count: measured here: cell number, toxicity.
The nature of test [4]: DUSP6 inhibitors restoring Erk phosphorylation by chemical complementation, primary imaging in DUSP6-transfected HeLa (AID 609;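 active = compounds giving at least 50% inhibition in the cell-based MKP-3 phosphatase rescue imaging test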;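 for inhibition: phospho-Erk level distribution per well compared with pooled transfected vehicle control wells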). Particulars: HeLa MKP-3 transfected, phospho-Erk imaging KS statistic, at 10 µM.
Test [5] deals with Dual specificity protein phosphatase 6 (Homo sapiens) (UniProt Q16828). The test is described as above. To be noted: HeLa MKP-3 transfected, phospho-Erk imaging KS statistic, at 10 µM, stronger effect = higher value.
Dual specificity protein phosphatase 6 (Homo sapiens), sequence (Q16828 whole entry, looked up): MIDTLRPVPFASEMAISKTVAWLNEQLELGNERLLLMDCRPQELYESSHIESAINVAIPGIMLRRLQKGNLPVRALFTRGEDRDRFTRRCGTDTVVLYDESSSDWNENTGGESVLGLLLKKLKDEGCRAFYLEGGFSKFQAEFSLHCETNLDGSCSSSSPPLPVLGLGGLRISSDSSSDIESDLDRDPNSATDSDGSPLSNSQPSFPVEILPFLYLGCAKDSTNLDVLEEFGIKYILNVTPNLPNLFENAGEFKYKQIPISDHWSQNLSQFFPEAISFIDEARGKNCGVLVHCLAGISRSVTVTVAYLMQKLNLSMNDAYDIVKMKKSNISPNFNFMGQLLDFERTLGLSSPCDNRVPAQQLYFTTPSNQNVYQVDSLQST
Test [6] has as its target Voltage-gated potassium channel subunit beta-2 (Rattus norvegicus) (UniProt P62483). Nature of the test: KvBeta enzyme negative modulators, primary screen, biochemical, NADPH fluorescence (AID 622;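 active = fluorescence slope higher than the sample average by over 3 SD, cut at about -0.22 in these data, passing the limit was not always enough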;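 note: slope of raw intensity against log time taken from 70 to 1610 s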). To be noted: recombinant KvBeta, 4-cyanobenzaldehyde reduction, at 10 µM, stronger effect = higher value.
For test [7] the target is unchanged. Nature of the test: KvBeta positive modulators, primary screen, biochemical, NADPH fluorescence (AID 623;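 active = NADPH fluorescence slope more negative than the mean of all samples by about 3 SD, 99.7% confidence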;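 note: fluorescence intensity change per second fitted from 20 to 320 s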). To be noted: Recombinant KvBeta, NADPH fluorescence decrease slope, 10 min; at 10 µM; stronger effect = lower value.
Test [8] deals with Alpha-2C adrenergic receptor (Homo sapiens) (UniProt P18825). Kind of test: modulators of alpha2C/GIRK thallium flux, primary screen, cell-based, HEK293 alpha2C/GIRK1/2 (AID 624;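 active = fluorescence slope after compound addition differing from the mean of all screened samples at 99.7% confidence, in either direction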;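 note: slope of fluorescence ratio to pre-addition baseline per second over 15 to 24 s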). To be noted: thallium flux BTC fluorescence, at 10 µM, actives lie on both sides.
Alpha-2C adrenergic receptor (Homo sapiens), sequence (P18825 whole entry, looked up): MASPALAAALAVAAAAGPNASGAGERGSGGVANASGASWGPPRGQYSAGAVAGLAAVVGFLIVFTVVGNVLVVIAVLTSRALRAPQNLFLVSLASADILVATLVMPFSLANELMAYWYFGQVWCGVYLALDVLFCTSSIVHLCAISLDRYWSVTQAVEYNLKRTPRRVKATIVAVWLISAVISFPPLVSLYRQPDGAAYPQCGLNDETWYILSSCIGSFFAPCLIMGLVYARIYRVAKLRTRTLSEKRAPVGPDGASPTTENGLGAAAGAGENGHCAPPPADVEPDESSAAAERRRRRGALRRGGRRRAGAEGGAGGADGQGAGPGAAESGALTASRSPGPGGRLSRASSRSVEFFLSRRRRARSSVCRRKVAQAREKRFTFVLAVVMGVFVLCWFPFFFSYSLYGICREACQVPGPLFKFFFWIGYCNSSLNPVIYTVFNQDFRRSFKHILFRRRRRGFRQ
A short description of test [9]: inhibitors of larval lipid processing in zebrafish, primary screen, whole organism, PED6 fluorescence, gall bladder and intestine (AID 686).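 Note: larvae 5 to 7 days old with five fish per well; signal comes from phospholipase A2 cleavage of quenched PED6 carried via bile; overnight exposure to compound and PED6 before scoring.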 Particulars: Zebrafish larvae PED6 lipid processing, fluorescence scoring.
Test [10] can be described thus: inhibitors of Chlamydomonas gravitaxis, primary screen, whole organism, Chlamydomonas reinhardtii, WT vs cilia-less mutant, absorbance, 96-well (AID 463189;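 active = inhibition at or above 50% relative to wild type and mutant plate controls; inactive = inhibition below 50%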;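 note: 0% = wild type cc124 cells in DMSO and 100% = ciliumless bld1 mutant cells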). To be noted: OD600 absorbance, 2 days, at 10 µM, stronger effect = higher value.
A short description of test [11]: inhibitors of Sendai virus-induced IRF3 signaling, primary screen, TLR/RLR signaling modifier project, cell-based, Sendai virus stimulus, luciferase, 10K MLSCN set (AID 602276;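 active = inhibition at or above 50% at 10 µM; inactive = inhibition below 50%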;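 note: firefly luciferase from ISG56 promoter only with Renilla not read in this screen; 0% = Sendai virus plus DMSO and 100% = medium plus DMSO without virus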). Particulars: HEK293 RL24 IRF3 luciferase reporter, at 10 µM, stronger effect = higher value. On the technique in general: In a reporter assay the amount or activity of a reporter protein is the signal.

The nature of test [12]: inhibitors of poly I:C-induced TLR3 signaling, primary screen, cell-based, poly I:C stimulus, luciferase, 10K MLSCN set (AID 602277;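 active = inhibition of the reporter signal at or above 50%; inactive = inhibition below 50%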). To be noted: HEK293-TLR3 RL24 IRF3 luciferase reporter, at 10 µM, stronger effect = higher value.
The mark [13] stands for this setting: measured here: cell density z-score.
Setting [14] is: measured here: nuclear c-Myc green intensity z-score.
Setting [15] is: measured here: nuclear pErk red intensity z-score, stronger effect = higher value.

Activity calls are given as the source filed them.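 Rule for the calls, unless noted: active = a full or partial loss of lipid-probe fluorescence in the fish gall bladder, intestine or both, judged by eye; inactive = no fluorescence loss, or compound toxic to the fish.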

Voltage-gated potassium channel subunit beta-2 (Rattus norvegicus), sequence (P62483 whole entry, looked up): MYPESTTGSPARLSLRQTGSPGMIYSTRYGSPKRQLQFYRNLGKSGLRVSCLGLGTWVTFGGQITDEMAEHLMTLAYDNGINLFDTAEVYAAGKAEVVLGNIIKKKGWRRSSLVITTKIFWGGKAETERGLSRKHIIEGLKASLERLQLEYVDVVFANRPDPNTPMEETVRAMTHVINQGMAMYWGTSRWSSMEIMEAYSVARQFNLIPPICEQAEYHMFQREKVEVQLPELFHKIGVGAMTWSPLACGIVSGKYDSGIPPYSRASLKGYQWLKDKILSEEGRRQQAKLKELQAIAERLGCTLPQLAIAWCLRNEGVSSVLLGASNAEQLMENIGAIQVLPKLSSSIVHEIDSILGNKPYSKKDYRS

Compound `C=C1CC[C@@]2(O)[C@H]3Cc4ccc(O)c5c4[C@@]2(CCN3CC2CC2)[C@H]1O5` came in with a cell count in test [1] of 527. In addition, the inhibition is 0.1% (inactive) in test [1]; -20.4% (inactive) in test [3]; 14.6% (inactive) in test [5]; -15.6% (inactive) in test [10]; -6.04% (inactive) in [11]; 25% (inactive) in test [12]. Further, the inhibition of aggregation in test [2] is -9.9% (inactive). The nuclei count came to 99.2% in [2] and 109% in test [3]. Further, the z-score in test [4] (setting [13]) is 0.737; in [4] (setting [14]), 1.29; in [4] (setting [15]), -0.809. In addition, the fluorescence slope in test [6] is -0.469 (inactive). For the same compound, the NADPH fluorescence slope in [7] is -4e-05 (inactive). In addition, the slope in [8] was 0.00496 (inactive). In addition, the outcome in [9] was inactive.

For `O=c1c(C=NCCN2CCNCC2)c(O)n(C2CCCCC2)c(=O)n1C1CCCCC1`, in test [1], the cell count came to 583. Besides, the inhibition in test [1] was -5.8% (inactive); in [3], -162% (inactive); in [5], 3.97% (inactive); in [10], 2.5% (inactive). Further, in [3], the nuclei count was 138%. Also, the figures for the z-score in [4] (setting [13]), in test [4] (setting [14]) and in test [4] (setting [15]) were 0.0473, 0.939 and 0.718, respectively. The fluorescence slope in test [6] was -0.516 (inactive). Moreover, the NADPH fluorescence slope in test [7] is -3.1e-05 (inactive). Besides, the slope in test [8] is 0.00535 (inactive). In test [9], the compound was classed as inactive.

In the case of `CCOC(C(=O)OCC(O)CN(CC)CC)(c1ccccc1)c1ccccc1` (stereo not given), the cell count in test [1] is 598. Further, the inhibition was -12.4% (inactive) in [1], -341% (inactive) in test [3], -5.89% (inactive) in test [5] and 19.6% (inactive) in [10]. This compound displayed a nuclei count in [3] of 184%. Also, the figures for the z-score in [4] (setting [13]), in [4] (setting [14]) and in [4] (setting [15]) were -0.241, -0.53 and 1.71, respectively. The fluorescence slope in test [6] is -0.446 (inactive). Besides, in [7], the NADPH fluorescence slope was -0.000326 (inactive). Further, in test [8], the slope was 0.00508 (inactive). For the same compound, in [9], the compound was called inactive.

`CCCCOCCCn1c(N)c(C(=O)OC(C)COC)c2nc3ccccc3nc21` (stereo not given): the cell count in [1] was 572. For the same compound, the inhibition in test [1] was -16.3% (inactive); in [3], -75.8% (inactive); in [5], 11.9% (inactive); in [10] it was 21% (inactive). The nuclei count in test [3] came to 146%. Also, the z-score is 0.315 in test [4] (setting [13]), -0.916 in [4] (setting [14]) and -1.54 in test [4] (setting [15]). In addition, the fluorescence slope in test [6] is -0.0435 (inactive). Moreover, the NADPH fluorescence slope in [7] was -1e-05 (inactive). Further, in [8], the slope is 0.00527 (inactive). Further, the compound was classed as inactive in [9].

The compound `Cn1c(O)c(C=NC2CCN(Cc3ccccc3)CC2)c(=O)n(C)c1=O` had a cell count in test [1] of 440. In addition, the inhibition in test [1] was 1% (inactive); in [3], -22.6% (inactive); in test [5], 4.25% (inactive); in test [10] it was 0.967% (inactive). For the same compound, the nuclei count in test [3] is 136%. Also, the values for the z-score in [4] (setting [13]), in test [4] (setting [14]) and in test [4] (setting [15]) were 0.0201, 1.2 and 0.0643, respectively. The fluorescence slope in test [6] is -0.401 (inactive). The NADPH fluorescence slope in [7] is -1.9e-05 (inactive). Besides, the slope in test [8] was 0.00599 (inactive). In test [9], the outcome was inactive.

Consider `O=c1[nH]c(=O)n(Cc2ccccc2)c(O)c1C=NCCN1CCOCC1`, for which the cell count in [1] amounted to 639. Moreover, the inhibition in test [1] is -25.9% (inactive); in [3], -59.7% (inactive); in test [5], 2.71% (inactive); in [10], 0.831% (inactive). In test [3], the nuclei count came out at 156%. The z-score is 0.666 in [4] (setting [13]), -2.11 in [4] (setting [14]) and 2.73 in [4] (setting [15]). For the same compound, the fluorescence slope in [6] is -0.393 (inactive). For the same compound, the NADPH fluorescence slope in [7] was -1.2e-06 (inactive). For the same compound, the slope in [8] was 0.00558 (inactive). For the same compound, the outcome in [9] was inactive.

In the case of `CC(=O)C1(c2ccccc2)CCNCC1`, in [1], the cell count came to 472. Also, the inhibition was 0.5% (inactive) in test [1], -152% (inactive) in test [3], 7.93% (inactive) in test [5] and 14.1% (inactive) in test [10]. The nuclei count in test [3] came out at 138%. Besides, the z-score is -0.428 in [4] (setting [13]), 0.195 in [4] (setting [14]) and 0.843 in test [4] (setting [15]). Besides, in test [6], the fluorescence slope is -0.522 (inactive). In addition, the NADPH fluorescence slope in test [7] was -4.6e-05 (inactive). In [8], the slope was 0.00442 (inactive). Moreover, in [9], the compound was classed as inactive.

By inhibition is commonly meant the change of the read-out against control, counted positive when it falls.
